Screening results: PubChem BioAssay, National Center for Advancing Translational Sciences (NCATS)
TSG101-PTAP inh = blocks PTAP/TSG101 interaction to inhibit HIV-1 budding. Q99816. Fluorescence polarization, FITC-PTAP peptide / Tsg101 binding. 340,000 tested, under 10 active. Potency, µM (titrated, usually from 115 µM), actives largely listed as inhibitors; active means well fitted inhibition curve with a large enough effect in the main read-out, with a control signal flat, not every such curve was filed as active; inconclusive means small, poorly fitted or top-dose-only effect, or effect the other way, or a change in a side signal; inactive means no such curve, though single readings can be large or run the other way
Target sequence (Q99816 whole entry, looked up): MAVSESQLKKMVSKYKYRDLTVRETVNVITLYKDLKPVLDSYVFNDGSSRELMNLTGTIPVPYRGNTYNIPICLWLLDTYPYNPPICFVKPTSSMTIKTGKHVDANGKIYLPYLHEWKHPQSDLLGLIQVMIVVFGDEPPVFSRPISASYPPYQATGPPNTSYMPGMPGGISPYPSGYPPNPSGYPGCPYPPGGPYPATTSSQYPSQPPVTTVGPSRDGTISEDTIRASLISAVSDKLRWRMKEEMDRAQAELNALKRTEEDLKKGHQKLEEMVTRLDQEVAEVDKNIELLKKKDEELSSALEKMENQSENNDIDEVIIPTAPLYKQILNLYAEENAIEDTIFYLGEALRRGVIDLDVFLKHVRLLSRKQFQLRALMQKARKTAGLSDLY
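Steps: Tsg101 binding domain dispensed (10 uM final), compounds pinned in DMSO, FITC-labeled PTAP-motif peptide added (50 nM final); after 20 min binding at room temperature, polarization measured.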
MCF10A rereplic = DNA re-replication induction in MCF 10a cells; Potency, µM (series often up to 46.1 µM), most hits filed as activators; MCF 10A DNA re-replication, Hoechst nuclear intensity, 48 h; 350,000 compounds, 2.9% hits; AID 624296; further: nearly all actives have a fitted effect of over 50% in size
RGS4 inh = inhibitors of human regulator of G protein signaling 4; AID 504845; 390,000 compounds, 0.039% hits; Potency, µM (highest dose often 114 µM), usual class: inhibitors; Transcreener GDP fluorescence polarization, RGS4-accelerated GTP hydrolysis; P49798; further: nearly all actives have a fitted effect of over 75% in size
Target sequence (P49798 whole entry, looked up): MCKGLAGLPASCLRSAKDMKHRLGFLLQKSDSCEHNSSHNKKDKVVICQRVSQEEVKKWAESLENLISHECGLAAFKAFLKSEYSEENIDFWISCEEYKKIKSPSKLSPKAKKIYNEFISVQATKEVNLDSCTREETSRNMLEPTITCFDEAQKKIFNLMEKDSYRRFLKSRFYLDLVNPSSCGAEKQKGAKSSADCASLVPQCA
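MLSMR compounds (23 nl, pin-transferred) preincubated 10 min at room temperature with a 500nM (2x) first reagent, then RGS4 at 900nM (2x) plus Transcreener GDP mix added; fluorescence polarization (620/688 nm) read before and after 90 min at 30 °C.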
KB-3-1 tox = KB-3-1 parental cell cytotoxicity | KB-3-1 viability, CellTiter-Glo ATP luminescence, 72 h | Potency, µM (top dose mostly 46.1 µM), usual class: cytotoxic | 400,000 compounds, 1.4% hits | AID 1347075; further: nearly all actives have a fitted effect of over 60% in size
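Here the drug-naive KB-3-1 line serves as comparator for MDR sub-line selectivity; cells received compound titrations, 72 h at 37 °C, then CellTiter-Glo readout.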
KB-V1 MDR tox = kills drug-selected multidrug resistant KB-V1 cells | KB-V1 MDR cells viability, CellTiter-Glo, 72 h | Potency, µM (doses to about 46.1 µM), actives largely listed as cytotoxic | 400,000 compounds, 3.4% hits | AID 1347076; further: nearly all actives have a fitted effect of over 60% in size
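Cytotoxicity via CellTiter-Glo luminescence after 72 h compound exposure at 37 degrees C. Cells: drug-selected KB-V1 line, DMEM phenol-red free plus 10% FBS. Compounds tested at multiple concentrations; normalized data fitted to concentration-effect curves.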
SW480 rereplic = inducers of DNA re-replication in SW480 colon cancer cells; SW480 DNA re-replication, Hoechst DNA content imaging, 48 h; Potency, µM (doses to about 46.1 µM), actives largely listed as activators; 340,000 compounds, 1.8% hits; further: nearly all actives have a fitted effect of over 55% in size
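Treated cells incubate 48 hr (37 C, 5% CO2), are stained 40 min with Hoechst, and nuclear fluorescence is enumerated; a rise in nuclei with high DNA signal marks re-replication.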
A number is an active result; – = inactive; ? = inconclusive; · = no result shown. An excerpt weighted towards active compounds, which were near 6.6% of everything screened. Unless noted, the call rests on the fitted dose curve; in most records, active means well fitted curve in the direction sought with a large enough effect; inconclusive means small, poorly fitted or top-dose-only effect, or another doubt; inactive means no such curve, though single readings can be large; an effect the other way counts as inactive or inconclusive.

SMILES | TSG101-PTAP inh | MCF10A rereplic | RGS4 inh | KB-3-1 tox | KB-V1 MDR tox | SW480 rereplic
COc1cc(C2c3cc4c(cc3CC3COC(=O)C32)OCO4)cc(OC)c1OC (configuration not stated) | – | 6.5µM | – | 0.92µM | 0.58µM | ?
CCOP(=O)(C1=C(O)C(=O)C(C(C)(C)C)=CC1=O)c1ccccc1 (configuration not stated) | – | – | ? | – | ? | –
Oc1ccc(C2NCc3ccccc3-n3cccc32)cc1Cl (configuration not stated) | – | ? | – | – | – | –
CCOC(=O)/C=C(C)/C=C/CC(C)CCCC(C)C (configuration not stated) | · | – | · | · | · | –
O=C(Nc1ccon1)c1cccn(Cc2cccc([N+](=O)[O-])c2)c1=O | · | · | – | – | – | ·
C=CCn1c(O)c(C(CC)=NCCC2=CCCCC2)c(=O)[nH]c1=O | – | – | – | – | 8.91µM | –
C=C1C(=O)O[C@H]2C[C@@H](C)[C@@H]3C=CC(=O)[C@@]3(C)C[C@H]12 | – | 2.9µM | – | ? | ? | ?
C[C@H]1CC2C3CC=C4C[C@@H](O)CC[C@]4(C)C3CC[C@]2(C)[C@H]1O (some centres not stated) | – | ? | – | – | 18µM | –
Nc1ccc2nc3c(c(Cl)c2c1)CCCC3 | – | 16µM | – | ? | ? | ?
O=C(Cc1c(O)c2ccccc2oc1=O)c1ccc(F)cc1 | – | – | ? | – | ? | –
Cc1[nH]c2ccccc2c1C(=O)CN1CC=C(c2ccccc2)CC1 | – | 18.4µM | – | ? | – | ?
NC(=NCc1ccc(Cl)cc1)SCCCc1cnc[nH]1 | · | · | – | · | · | ·
Cc1ccc(OCC(=O)N2CCN(C3CCC(c4ccccc4)CC3)CC2)cc1 (configuration not stated) | – | 13µM | – | – | ? | –
O=C(Nc1ccc(F)cc1)OC1CN2CCC1CC2 (configuration not stated) | – | 8.2µM | – | – | – | –
COc1ccc(C(=O)CN2CCOCC2)cc1 | · | · | · | – | – | ·
CCOc1cc2c(cc1OCC)-n1cccc1C(c1ccc(OC)c(OC)c1)NC2 (configuration not stated) | – | ? | – | – | – | –
CN(C)c1ccc(C(=O)c2ccc(N(C)C)cc2)cc1 | – | 6.51µM | – | ? | ? | 5.17µM
Clc1cccc(Cl)c1Cn1nnc(N2CCCC2)n1 | – | – | – | – | – | –
CCOC(=O)C(O)(c1ccc(N(C)C(=O)COc2ccccc2)cc1)C(F)(F)F (configuration not stated) | – | – | – | – | – | –
C=Cc1cc(OC)c2c(c1)c(=O)oc1c2cc(OC)c2c(O)ccc(C3OC(C)C(O)C(C)(O)C3O)c21 (configuration not stated) | – | 3.7µM | – | ? | 18µM | 8.2µM
CSCCC(c1nnnn1Cc1ccccc1)N1CCC2(CC1)C(=O)NCN2c1ccccc1 (configuration not stated) | · | · | · | – | 15µM | ·
Cc1ccc(C(C)C)c(OCC(=O)N2CCN(CCc3ccncc3)CC2)c1 | · | · | – | – | – | ·
Cc1cccc(CN2C(=O)CN=C(c3ccccc3)c3cc(Cl)ccc32)c1 | · | · | – | · | · | ·
CCCc1cc(=O)oc2c3c(cc(OCC(=O)N4CCC[C@H]4C(=O)O)c12)OC(C)(C)CC3 | – | – | – | – | – | –
CN1CCc2cc(O)cc3c2C1Cc1ccc(O)c(O)c1-3 (configuration not stated) | · | · | – | · | · | ·
SMILES | TSG101-PTAP inh | MCF10A rereplic | RGS4 inh | KB-3-1 tox | KB-V1 MDR tox | SW480 rereplic
CC1(C)OC(c2ccccc2)=C/C(=C/C=C2C(=O)NC(=O)NC2=O)O1 | – | 18µM | – | ? | – | 18µM
CC(=O)OC(C)(C)/C=C/C(=O)[C@](C)(O)C1[C@H](O)C[C@@]2(C)C3CC=C4C(C[C@H](O)C(=O)C4(C)C)[C@]3(C)C(=O)C[C@]12C (some centres not stated) | – | ? | – | 0.037µM | 0.92µM | ?
CCCCCCCCn1sccc1=O | – | 20.6µM | – | ? | – | 10.3µM
COc1cc2cc(C(=O)N3CC(COS(C)(=O)=O)c4ccc(O)cc43)[nH]c2c(OC)c1OC (configuration not stated) | – | – | – | ? | 0.0092µM | –
CC(=O)O[C@@]12CO[C@@H]1C[C@H](O)[C@@]1(C)C(=O)[C@H](O)C3=C(C)[C@@H](OC(=O)[C@H](O)[C@@H](NC(=O)c4ccccc4)c4ccccc4)C[C@@](O)([C@@H](OC(=O)c4ccccc4)C12)C3(C)C (some centres not stated) | – | ? | – | 0.0073µM | 8.2µM | 2.6µM
CC1CCC(NC(=O)c2cc3c(=O)n(C)c4ccccc4c3n2C)CC1 (configuration not stated) | – | ? | – | – | – | –
O=C(O)CCCC[C@@H]1SC[C@@H]2NC(=O)N[C@@H]21 | – | – | – | – | – | –
O=c1c2ccccc2[se]n1-c1ccccc1 | – | ? | 0.67µM | ? | ? | 18.4µM
CN(C(=O)Oc1cccc2cccnc12)c1ccccc1 | – | – | – | – | ? | –
C[C@@H]1O[C@@H](O[C@@H]2C=C3CC[C@@H]4[C@@H](CC[C@]5(C)[C@H](c6ccc(=O)oc6)CC[C@@]45O)[C@@]3(C)CC2)[C@H](O)[C@H](O)[C@H]1O | · | · | · | 0.012µM | 0.92µM | ·
OCCNc1c2c(nc3ccccc13)CCCC2 | – | – | – | – | – | –
Cc1ccc(CNC(=O)CCCn2c(=O)c3sccc3n(CC(=O)Nc3c(C)cccc3C)c2=O)cc1 | · | · | – | · | · | ·
COc1ccc(-n2c(/C=C/c3ccc(O)c(O)c3)nc3ccccc3c2=O)cc1 | – | ? | – | – | – | ?
O=C(CN1CCCC1)c1ccccc1 | · | · | · | – | – | ·
O=C(/C=C/c1c[nH]c2ccccc12)c1c(O)n(CCc2ccccc2)c(=O)[nH]c1=O | ? | 16.4µM | – | – | ? | 18.4µM
COc1cc([C@@H]2c3cc4c(cc3C[C@H]3COC(=O)[C@@H]32)OCO4)cc(OC)c1O | · | · | – | ? | – | ·
O=C(O)c1ccccc1NS(=O)(=O)c1cccc(N=Nc2c(O)[nH]c(=S)[nH]c2=O)c1 | – | – | – | – | – | –
O=C1c2ccccc2C(=O)N1SC1CCCCC1 | – | ? | ? | – | – | ?
CCN1C[C@@]2(COC(=O)c3ccccc3N3C(=O)CC(C)C3=O)CC[C@H](OC)[C@]34C5C[C@@H]6[C@@H](OC)C[C@@](O)(C5[C@H]6OC)[C@@](O)(C13)[C@@H](OC)C24 (some centres not stated) | · | · | – | · | · | ·
O=[N+]([O-])c1ccc(-c2ccccc2)c([As](=O)(O)O)c1 | – | 23µM | – | – | – | –
O=C1CN=C(c2ccccc2)c2cc(Cl)ccc2N1Cc1ccc(Cl)cc1 | · | · | – | ? | 14.6µM | ·
C=C1C(=O)O[C@H]2[C@H]1[C@H](OC(=O)CC(=O)O[C@@H]1C[C@@H](C)[C@@H]3C=CC(=O)[C@@]3(C)[C@H]3OC(=O)C(=C)[C@H]13)C[C@@H](C)[C@H]1C=CC(=O)[C@]12C | – | 2.3µM | ? | – | – | –
CC1(C)c2[nH]c3ccccc3c2C[C@H]2C(=O)N(Cc3ccccc3F)C(=O)N21 | – | ? | – | ? | ? | ?
O=C1NC(=O)C(=Cc2ccc(Sc3ccccc3)o2)C(=O)N1 | – | ? | ? | – | ? | ?
CC(=O)O[C@H]1C(=O)[C@@]2(C)C([C@H](OC(=O)c3ccccc3)[C@]3(O)C[C@H](OC(=O)[C@H](O)[C@@H](NC(=O)Cc4ccccc4)c4ccccc4)C(C)=C1C3(C)C)[C@]1(OC(C)=O)CO[C@@H]1C[C@@H]2O (some centres not stated) | – | ? | – | 0.0073µM | ? | 4.6µM
Cc1nc2c(=O)n(C)c(=O)nc-2n(C)n1 | – | 9.2µM | ? | 5.2µM | 6.5µM | 0.52µM
CCOP(=O)(OCC)c1nc(-c2cccc3ccccc23)oc1NCCc1ccc(OC)cc1 | – | 10µM | – | ? | 5.2µM | 21µM
